Data from PubChem BioAssay (NCATS).
A number with no mark means an inactive call. Results filed as inconclusive are left out. The source made the active and inactive calls. Unless noted, the call rests on the fitted dose curve; in most records, active means well fitted curve in the direction sought with a large enough effect; inconclusive means small, poorly fitted or top-dose-only effect, or another doubt; inactive means no such curve, though single readings can be large; an effect the other way counts as inactive or inconclusive.

How the values were obtained:
[1] = target: Lysosomal acid glucosylceramidase (Homo sapiens) (UniProt P04062); test: Glucocerebrosidase-p2 (AID 348; in the data active means potency below about 10 µM; further: potency means the concentration at half of the fitted maximal effect); settings: purified GBA, blue fluorogenic substrate, 40 min
How it was run: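 Normal human glucocerebrosidase (0.2 nM) with blue fluorogenic substrate (80 uM final) in citrate/phosphate pH 5.9 with 10mM sodium taurocholate, 0.01% tween-20; 40 min RT, NaOH/glycine stop; fluorescence Ex 365/Em 440; AC50 from a titration from 0.6 nM upwards.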

[2] = target: Cytochrome P450 1A2 (Homo sapiens) (UniProt P05177); test: p450-cyp1a2 (AID 410; calls by dose curve; further: potency means the concentration at half of the fitted maximal effect); settings: recombinant CYP1A2, luciferin-ME demethylation, luminescence; series mostly up to 57 µM
How it was run: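 O-Demethylation of luciferin 6' methyl ether by human CYP1A2 is monitored as luciferase luminescence. Substrate sits at Km (100uM); enzyme is 20nM. Values are scaled to 57 uM furafylline as maximal inhibition.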

[3] = NFAT Signaling Pathway (AID 444; active means well fitted curve in either direction with a large enough effect, not every such curve was filed as active;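 further: carbachol stimulus at about its EC50 of 1 µM final; on the % scale 0 is the no-effect control and ±100 the full control effect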); settings: Jurkat NFAT-bla M1, carbachol, beta-lactamase ratio, 5 h; at 7.69 µM (top of the series) unless noted
How it was run: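 Read-out: CCF4 FRET ratio (460 nm/530 nm) after 1 h RT dye loading, used for %activity and AC50 from titration series. Cells: Jurkat NFAT-β-lactamase/M1 line, treated with compound plus 1 uM carbachol for 5 h, 37 °C.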

[4] = Stat Signaling Pathway (AID 446; active means well fitted curve in either direction with a large enough effect, not every such curve was filed as active;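 further: ME-180 cervical cancer cells given 40 pM IL-6 alongside compound; SIE-controlled beta-lactamase reporter measured as 460/530 nm FRET emission ratio; on the % scale 0 is the no-effect control and ±100 the full control effect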); settings: ME-180 SIE beta-lactamase reporter, IL-6 stimulated, 5 h; at 7.69 µM (top of the series) unless noted
How it was run: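 Emission at 460 and 530 nm (excitation 405 nm) reports SIE-controlled beta-lactamase in ME-180 cells. Cells received compound with 40 pM IL-6 for 5 hrs at 37 C; data scaled between 300 pM IL-6 and 125 nM JAK-inhibitor controls.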

[5] = target: Glucocorticoid receptor (Homo sapiens) (UniProt P04150); test: GR-GFP Redistribution (AID 450;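 active means compounds whose dose series gives a full or clear partial fitted curve of increased nuclear translocation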; further: potency means the concentration at half of the fitted maximal effect); settings: U2OS GR-GFP nuclear translocation, laser cytometry, 2 h
[6] = target: Glucocorticoid receptor (Homo sapiens) (UniProt P04150); test: GR-EFC Redistribution (AID 451; calls by dose curve; further: potency means the concentration at half of the fitted maximal effect); settings: CHO-K1 GR-EFC translocation, beta-gal luminescence, 2 h
How it was run: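 Translocation of GR-ED fusion to nuclear EA restores b-gal, read by luminescence after 1 h room-temperature detection. Engineered CHO-K1 biosensor cells, 1,000/well, exposed 2 h at 37 C to titrations up to 46 uM final.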

[7] = target: Mitogen-activated protein kinase 10 (Mus musculus) (UniProt Q61831); test: JNK3 AlphaScreen Assay (AID 530; active means well fitted curve in either direction with a large enough effect, not every such curve was filed as active;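 further: kinase came from lysate of stimulated human HepG2 cells; signal reports phosphorylation of biotinylated GST-cJun 1-79 at Ser73 with 10 µM ATP; on the % scale 0 is the no-effect control and ±100 the full control effect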); settings: JNK3 lysate, c-Jun phosphorylation; series mostly up to 57.1 µM
How it was run: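 qHTS titrations with 15 min compound pre-incubation before adding ATP (10 uM final). Read-out: AlphaScreen of Ser73-phosphorylated biotin-GST-cJun using HepG2 lysate JNK3 activated by IL-1β and TNFα.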

[8] = target: Cytochrome P450 2C9 (Homo sapiens) (UniProt P11712); test: qHTS Assay for Inhibitors and Substrates of Cytochrome P450 2C9 (AID 883); settings: recombinant CYP2C9, luciferin-H luminescence, 60 min; series mostly up to 57.1 µM; further: on the % scale 0 is the no-effect control and ±100 the full control effect; nearly all actives have a fitted effect of over 60% in size
How it was run: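 Turnover of Luciferin-H (100uM, KM) by 10nM human CYP2C9 was measured over 60 min at 37C with NADPH regeneration; inhibitors and some substrates reduce luminescence. Data normalized to sulphaphenazole 57uM.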

[9] = target: Cytochrome P450 3A4 (Homo sapiens) (UniProt P08684); test: qHTS Assay for Activators of Cytochrome P450 3A4 (AID 885); settings: recombinant CYP3A4, Luciferin-PPXE luminescence, 60 min; series mostly up to 57.1 µM; further: nearly all actives have a fitted effect of over 65% in size
How it was run: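 Activators are scored by enhanced luminescence from CYP3A4 conversion of luciferin-PPXE (25uM, equal to KM) to luciferin, after 60 min at RT with an NADPH-regenerating system.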

[10] = target: Dual specificity protein kinase CLK4 (Homo sapiens) (UniProt Q9HAZ1); test: qHTS Assay for Inhibitors of CDC-like Kinase 4 (Kinase-Glo Assay) (AID 1770); settings: recombinant Clk4, Kinase-Glo ATP depletion luminescence; series mostly up to 66.7 µM; further: nearly all actives have a fitted effect of over 65% in size; further: potency means the concentration at half of the fitted maximal effect
How it was run: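 Substrate mix (RS peptide 100 uM, ATP 1 uM) dispensed, compound pinned in, then Clk4 added to 25 nM final. Incubated 4.5 h at RT; Kinase-Glo reagent added, luminescence read after 5 min.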

[11] = target: Dual specificity protein kinase CLK4 (Homo sapiens) (UniProt Q9HAZ1); test: qHTS Assay for Inhibitors of CDC-like Kinase 4 (ADP-Glo Assay) (AID 1771); settings: recombinant CLK4, ADP-Glo luminescence; series mostly up to 80 µM; further: nearly all actives have a fitted effect of over 70% in size; further: potency means the concentration at half of the fitted maximal effect
How it was run: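 Compounds are pin-transferred onto substrate mix (100 uM RS peptide, 1 uM ATP), then 25 nM Clk4 is added. After 1 hr at room temperature, ADP-Glo reagent runs 45 min, detection reagent 30 min, then luminescence is read.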

[12] = target: Ubiquitin carboxyl-terminal hydrolase 1 (Homo sapiens) (UniProt O94782); test: Inhibitors of USP1/UAF1: Pilot qHTS (AID 504865); settings: purified USP1/UAF1, Ub-rhodamine cleavage fluorescence; series mostly up to 54.9 µM;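 further: rhodamine fluorescence freed from ubiquitin-rhodamine substrate followed over time; top concentration of the series differs between compounds; on the % scale 0 is the no-effect control and ±100 the full control effect; nearly all actives have a fitted effect of over 35% in size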
How it was run: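 In 50mM HEPES pH 7.8 containing 0.5mM EDTA, 1mM TCEP, 0.1 mg/ml BSA and 0.01% Tween-20, 1nM USP1/UAF1 is exposed to compound for 15 min, then Ub-Rho (150nM final) is added and fluorescence is read over time.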

[13] = Primary qHTS for small molecule stabilizers of the endoplasmic reticulum resident proteome: Secreted ER Calcium Modulated Protein (SERCaMP) assay (AID 1508630); settings: SH-SY5Y GLuc-SERCaMP (Gaussia luciferase released on ER calcium loss) secretion, thapsigargin, luminescence; series mostly up to 38.4 µM; further: on the % scale 0 is the no-effect control and ±100 the full control effect
How it was run: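 The SH-SY5Y reporter protocol was run at 3 concentrations up to 38.3 uM (primary) or 11 concentrations (follow-up): 16 h compound, 100 nM thapsigargin for 4 h, then extracellular luciferase luminescence.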

[14] = target: 3',5'-cyclic-AMP phosphodiesterase 4B (Homo sapiens) (UniProt Q07343); test: qHTS Assay for Inhibitors of PDE-IV (AID 607; active means well fitted activation curve with a large enough effect in the main read-out, with a control signal flat, not every such curve was filed as active; further: potency means the concentration at half of the fitted maximal effect); settings: HEK293 ACTOne CNG channel cells, membrane potential fluorescence; series mostly up to 22.9 µM
How it was run: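 The readout is membrane depolarisation from a cAMP-sensing CNG channel, detected with a potential dye at ex 535/em 590. Cells were HEK293-derived (endogenous PDE-IV) at 1000 cells/well, titrated up to 22.9 uM final.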

[15] = target: Cytochrome P450 3A4 (Homo sapiens) (UniProt P08684); test: qHTS Assay for Inhibitors and Substrates of Cytochrome P450 3A4 (AID 884); settings: recombinant CYP3A4, Luciferin-PPXE luminescence; series mostly up to 57.1 µM; further: potency means the concentration at half of the fitted maximal effect; nearly all actives have a fitted effect of over 50% in size
How it was run: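 Luminescent readout of luciferin produced by CYP3A4 (20 nM) dealkylation of Luciferin-PPXE, 25 uM (its KM). NADPH-driven reaction ran 60 min at RT after 10 min compound preincubation; data scaled to 57 uM ketoconazole as 100% inhibition.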

[16] = target: Cytochrome P450 2D6 (Homo sapiens) (UniProt P10635); test: qHTS Assay for Inhibitors and Substrates of Cytochrome P450 2D6 (AID 891); settings: recombinant CYP2D6, luciferin-ME EGE luminescence; series mostly up to 57.1 µM; further: potency means the concentration at half of the fitted maximal effect; nearly all actives have a fitted effect of over 60% in size
How it was run: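 Luminescent read-out of luciferin formed by 5 nM human CYP2D6 demethylating 30 uM Luciferin-ME EGE (Km level) over 60 min at room temperature after NADPH regeneration addition. Data normalized to full inhibition by 1.43 uM quinidine.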

[17] = qHTS Assay for Identification of Small Molecule Agonists for Hypoxia Response Element Signaling Pathway (AID 914; active means well fitted activation curve with a large enough effect in the signal ratio, with a control signal flat, not every such curve was filed as active; the % refers to the signal ratio; further: potency means the concentration at half of the fitted maximal effect; on activation: % of control where 0% means no effect); settings: ME-180 HRE-bla reporter, beta-lactamase ratio, CoCl2, 17 h; activation: hits give high values
How it was run: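 Cells were plated overnight, pin-dosed with compound in a titration series, co-stimulated with EC50 CoCl2 and incubated 17 hours at 37 degrees Celsius. CCF4 substrate was then loaded, and AC50 values came from the 460nm/530nm ratio.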

[18] = AP1 Signaling Pathway (AID 357; active means well fitted curve in either direction with a large enough effect, not every such curve was filed as active); settings: ME-180 (cervical carcinoma) AP-1-bla reporter, EGF-induced, beta-lactamase ratio, 5 h; at 7.69 µM (top of the series) unless noted
How it was run: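 Cells are seeded overnight, exposed to compound titrations and an EC50 level of EGF for 5 hours at 37 °C, then loaded with CCF4 dye for 2.5 hours. Beta-lactamase activity under the AP-1 element is read as a blue/green ratio.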

[19] = target: Cytochrome P450 2C19 (Homo sapiens) (UniProt P33261); test: qHTS Assay for Inhibitors and Substrates of Cytochrome P450 2C19 (AID 899); settings: recombinant CYP2C19, luciferin-H EGE luminescence; series mostly up to 57.1 µM; further: potency means the concentration at half of the fitted maximal effect; nearly all actives have a fitted effect of over 60% in size
How it was run: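 Reactions contain 5nM enzyme, 10uM Luciferin-H EGE (KM) and 50mM KPO4; compound preincubates 10 min at 37C, NADPH regeneration starts turnover for 60 min. Luminescence after detection reagent gives activity.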

Cytochrome P450 3A4 (Homo sapiens), sequence (P08684 whole entry, looked up): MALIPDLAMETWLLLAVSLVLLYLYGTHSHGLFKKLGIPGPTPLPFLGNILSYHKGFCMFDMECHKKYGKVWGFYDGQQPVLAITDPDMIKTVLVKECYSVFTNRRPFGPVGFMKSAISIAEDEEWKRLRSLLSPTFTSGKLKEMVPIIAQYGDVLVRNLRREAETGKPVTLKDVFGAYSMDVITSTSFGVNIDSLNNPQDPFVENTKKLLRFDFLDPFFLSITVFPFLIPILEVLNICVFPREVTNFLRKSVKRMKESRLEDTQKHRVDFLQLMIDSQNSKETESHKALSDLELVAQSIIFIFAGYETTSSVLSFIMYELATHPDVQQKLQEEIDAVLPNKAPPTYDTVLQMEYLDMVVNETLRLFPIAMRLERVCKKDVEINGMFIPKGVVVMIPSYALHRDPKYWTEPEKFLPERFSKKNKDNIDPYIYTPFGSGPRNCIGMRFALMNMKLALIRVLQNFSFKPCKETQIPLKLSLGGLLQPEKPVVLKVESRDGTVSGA
Ubiquitin carboxyl-terminal hydrolase 1 (Homo sapiens), sequence (O94782 whole entry, looked up): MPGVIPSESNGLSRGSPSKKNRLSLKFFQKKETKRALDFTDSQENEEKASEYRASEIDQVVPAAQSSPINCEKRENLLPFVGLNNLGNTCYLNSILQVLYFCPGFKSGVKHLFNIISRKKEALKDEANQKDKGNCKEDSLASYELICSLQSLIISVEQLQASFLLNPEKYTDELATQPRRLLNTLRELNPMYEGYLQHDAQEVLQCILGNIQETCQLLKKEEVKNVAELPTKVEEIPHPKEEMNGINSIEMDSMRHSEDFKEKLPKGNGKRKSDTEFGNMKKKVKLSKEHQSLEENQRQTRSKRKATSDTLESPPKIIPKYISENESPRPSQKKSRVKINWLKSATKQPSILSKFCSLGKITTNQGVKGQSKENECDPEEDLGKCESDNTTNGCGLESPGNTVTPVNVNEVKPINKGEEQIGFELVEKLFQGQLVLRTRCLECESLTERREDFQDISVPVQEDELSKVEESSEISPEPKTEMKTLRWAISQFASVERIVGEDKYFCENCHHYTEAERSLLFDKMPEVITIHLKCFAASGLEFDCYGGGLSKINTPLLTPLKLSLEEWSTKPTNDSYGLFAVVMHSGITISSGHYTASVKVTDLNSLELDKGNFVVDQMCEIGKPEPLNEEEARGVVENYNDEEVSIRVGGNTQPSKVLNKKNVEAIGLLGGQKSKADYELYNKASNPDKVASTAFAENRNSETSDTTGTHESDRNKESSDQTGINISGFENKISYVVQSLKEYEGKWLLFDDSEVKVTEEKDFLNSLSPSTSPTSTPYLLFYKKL
Glucocorticoid receptor (Homo sapiens), sequence (P04150 whole entry, looked up, the tested form may be a part): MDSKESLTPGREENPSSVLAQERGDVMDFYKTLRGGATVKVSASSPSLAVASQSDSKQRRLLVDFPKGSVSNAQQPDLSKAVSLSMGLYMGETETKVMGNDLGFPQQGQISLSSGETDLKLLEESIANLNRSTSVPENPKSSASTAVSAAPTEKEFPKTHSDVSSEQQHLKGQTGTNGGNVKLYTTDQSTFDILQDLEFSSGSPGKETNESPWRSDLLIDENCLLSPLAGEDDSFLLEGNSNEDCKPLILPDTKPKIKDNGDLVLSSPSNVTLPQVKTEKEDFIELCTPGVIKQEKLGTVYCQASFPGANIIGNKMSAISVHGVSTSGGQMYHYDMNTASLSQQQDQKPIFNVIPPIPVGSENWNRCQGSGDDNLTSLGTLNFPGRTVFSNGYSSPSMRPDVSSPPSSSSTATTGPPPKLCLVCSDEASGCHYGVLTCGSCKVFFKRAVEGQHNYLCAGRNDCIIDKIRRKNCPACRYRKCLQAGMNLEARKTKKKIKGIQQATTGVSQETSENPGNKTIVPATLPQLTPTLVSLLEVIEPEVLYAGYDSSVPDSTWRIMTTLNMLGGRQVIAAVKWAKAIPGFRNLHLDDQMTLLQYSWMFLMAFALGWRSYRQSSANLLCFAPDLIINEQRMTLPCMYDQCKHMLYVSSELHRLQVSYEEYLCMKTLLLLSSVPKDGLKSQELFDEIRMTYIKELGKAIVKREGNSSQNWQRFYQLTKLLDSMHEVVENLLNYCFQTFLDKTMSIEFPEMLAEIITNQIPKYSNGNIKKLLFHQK
Dual specificity protein kinase CLK4 (Homo sapiens), sequence (Q9HAZ1 whole entry, looked up): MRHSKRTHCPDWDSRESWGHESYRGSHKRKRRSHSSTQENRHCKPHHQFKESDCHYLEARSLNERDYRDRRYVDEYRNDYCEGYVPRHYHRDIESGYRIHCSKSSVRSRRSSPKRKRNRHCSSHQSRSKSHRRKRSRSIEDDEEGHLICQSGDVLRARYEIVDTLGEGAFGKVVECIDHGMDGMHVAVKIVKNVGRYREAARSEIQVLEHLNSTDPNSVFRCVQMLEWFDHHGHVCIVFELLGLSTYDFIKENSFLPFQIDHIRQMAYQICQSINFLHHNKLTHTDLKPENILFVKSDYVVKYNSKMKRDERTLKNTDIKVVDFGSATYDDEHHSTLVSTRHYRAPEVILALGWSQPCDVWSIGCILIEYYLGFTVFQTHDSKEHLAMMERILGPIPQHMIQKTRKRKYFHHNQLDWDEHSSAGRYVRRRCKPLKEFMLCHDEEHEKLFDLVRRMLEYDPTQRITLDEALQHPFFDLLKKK
Cytochrome P450 1A2 (Homo sapiens), sequence (P05177 whole entry, looked up): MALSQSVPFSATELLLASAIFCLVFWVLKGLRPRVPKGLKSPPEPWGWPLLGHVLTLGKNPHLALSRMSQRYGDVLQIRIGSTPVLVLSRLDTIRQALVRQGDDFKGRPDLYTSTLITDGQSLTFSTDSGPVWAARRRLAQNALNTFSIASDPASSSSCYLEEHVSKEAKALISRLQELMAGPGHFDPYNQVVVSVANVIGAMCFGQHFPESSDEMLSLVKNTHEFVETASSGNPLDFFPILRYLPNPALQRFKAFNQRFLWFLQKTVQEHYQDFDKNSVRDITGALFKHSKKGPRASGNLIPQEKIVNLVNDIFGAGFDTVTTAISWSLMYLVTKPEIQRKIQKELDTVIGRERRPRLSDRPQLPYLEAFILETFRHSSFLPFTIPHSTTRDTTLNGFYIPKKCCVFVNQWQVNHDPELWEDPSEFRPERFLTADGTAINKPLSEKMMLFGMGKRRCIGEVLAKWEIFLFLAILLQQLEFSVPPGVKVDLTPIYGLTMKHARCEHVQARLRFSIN
3',5'-cyclic-AMP phosphodiesterase 4B (Homo sapiens), sequence (Q07343 whole entry, looked up): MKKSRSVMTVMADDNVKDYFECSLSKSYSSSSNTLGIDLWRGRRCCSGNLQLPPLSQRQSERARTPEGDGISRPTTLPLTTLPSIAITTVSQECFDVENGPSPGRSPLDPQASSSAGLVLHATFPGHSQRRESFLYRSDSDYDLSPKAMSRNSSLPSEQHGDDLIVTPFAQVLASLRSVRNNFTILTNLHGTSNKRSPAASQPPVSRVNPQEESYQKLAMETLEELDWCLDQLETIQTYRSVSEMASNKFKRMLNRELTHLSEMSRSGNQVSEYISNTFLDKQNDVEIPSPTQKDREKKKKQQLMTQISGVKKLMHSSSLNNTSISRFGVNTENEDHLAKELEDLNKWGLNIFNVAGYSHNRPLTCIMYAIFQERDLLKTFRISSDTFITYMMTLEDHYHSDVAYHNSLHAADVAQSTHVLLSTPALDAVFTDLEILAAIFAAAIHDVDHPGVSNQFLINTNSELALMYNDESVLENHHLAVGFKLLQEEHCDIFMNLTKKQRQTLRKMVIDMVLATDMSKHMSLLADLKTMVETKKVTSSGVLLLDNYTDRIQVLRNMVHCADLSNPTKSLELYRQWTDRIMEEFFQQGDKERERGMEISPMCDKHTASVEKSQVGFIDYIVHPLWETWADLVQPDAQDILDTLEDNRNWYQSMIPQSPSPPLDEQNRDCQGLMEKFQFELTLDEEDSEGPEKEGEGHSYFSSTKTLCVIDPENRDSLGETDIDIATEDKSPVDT
Lysosomal acid glucosylceramidase (Homo sapiens), sequence (P04062 whole entry, looked up): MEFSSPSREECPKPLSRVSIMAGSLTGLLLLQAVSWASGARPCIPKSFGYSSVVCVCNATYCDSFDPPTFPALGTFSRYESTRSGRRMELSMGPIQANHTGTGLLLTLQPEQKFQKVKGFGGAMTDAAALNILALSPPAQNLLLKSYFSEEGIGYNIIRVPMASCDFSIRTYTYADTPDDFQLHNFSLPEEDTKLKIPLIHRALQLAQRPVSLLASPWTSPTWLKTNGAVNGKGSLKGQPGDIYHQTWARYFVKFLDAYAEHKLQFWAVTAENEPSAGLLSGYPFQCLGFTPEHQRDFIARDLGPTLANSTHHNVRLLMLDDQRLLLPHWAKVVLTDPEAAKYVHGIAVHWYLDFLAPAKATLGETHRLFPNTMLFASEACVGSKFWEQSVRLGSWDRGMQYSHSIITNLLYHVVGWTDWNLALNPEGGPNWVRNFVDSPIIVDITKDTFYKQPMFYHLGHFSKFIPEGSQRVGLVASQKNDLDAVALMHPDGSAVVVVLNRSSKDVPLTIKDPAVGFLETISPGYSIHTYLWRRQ
Cytochrome P450 2D6 (Homo sapiens), sequence (P10635 whole entry, looked up): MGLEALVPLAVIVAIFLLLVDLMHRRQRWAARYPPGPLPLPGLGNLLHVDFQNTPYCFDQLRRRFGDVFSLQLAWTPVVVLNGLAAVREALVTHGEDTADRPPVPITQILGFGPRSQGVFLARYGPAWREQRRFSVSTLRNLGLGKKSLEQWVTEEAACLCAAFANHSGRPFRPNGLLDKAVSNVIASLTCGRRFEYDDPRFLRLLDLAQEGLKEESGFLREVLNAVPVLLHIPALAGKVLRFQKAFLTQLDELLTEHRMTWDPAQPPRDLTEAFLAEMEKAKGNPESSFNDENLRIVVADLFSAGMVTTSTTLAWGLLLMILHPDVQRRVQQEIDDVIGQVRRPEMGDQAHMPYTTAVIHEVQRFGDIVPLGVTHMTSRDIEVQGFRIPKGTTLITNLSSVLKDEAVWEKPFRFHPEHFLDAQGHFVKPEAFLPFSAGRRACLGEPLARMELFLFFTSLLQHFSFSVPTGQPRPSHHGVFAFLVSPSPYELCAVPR

| SMILES | Potency [1] | Potency [2] | activity change, negative = inhibition [3] | activity, negative = inhibition [4] | Potency [5] | Potency [6] | Potency [7] | Potency [8] | Potency [9] | Potency [10] | Potency [11] | Potency [12] | outcome [13] | Potency [14] | Potency [15] | Potency [16] | Potency [17] | activity change, negative = inhibition [18] | Potency [19] | activation [17] |
| --- | --- | --- | --- | --- | --- | --- | --- | --- | --- | --- | --- | --- | --- | --- | --- | --- | --- | --- | --- | --- |
| COc1ncc2nc(-c3cn(C)c4ccccc34)c(=O)n(-c3ccccc3)c2n1 | > 11.4 µM | 5.01 µM (active) | -18.5% | 6.13% | > 9.22 µM | > 46 µM | inactive | inactive | inactive | inactive | inactive | inactive | inactive | – | – | – | – | – | – | – |
| COc1ccc2[nH]cc(CCNc3ccnc(-c4cccnc4)n3)c2c1 | > 11.4 µM | 0.251 µM (active) | 11.3% | -3.13% | > 46 µM | > 46 µM | inactive | – | inactive | 12.6 µM (active) | 14.1 µM (active) | inactive | inactive | inactive | 1.26 µM (active) | 1.26 µM (active) | – | – | – | – |
| CS(=O)(=O)Nc1cccc(-c2ccc3ncnc(NCc4cccs4)c3c2)c1 | > 11.4 µM | 0.0794 µM (active) | – | -2.34% | > 46 µM | > 46 µM | inactive | – | inactive | 7.94 µM (active) | 7.94 µM (active) | inactive | inactive | – | 3.16 µM (active) | – | – | – | – | – |
| CN(C)c1ncc2nc(-c3ccc(Cl)cc3)c(=O)n(-c3ccccc3)c2n1 | > 11.4 µM | 5.01 µM (active) | – | – | > 9.22 µM | > 46 µM | inactive | – | – | inactive | inactive | inactive | inactive | 1 µM (active) | – | – | 2.51 µM (active) | – | – | – |
| COc1ccc2[nH]cc(CCNc3cc(-c4ccccc4C)ncn3)c2c1 | > 11.4 µM | – | -8.49% | -6.58% | > 46 µM | > 46 µM | – | – | inactive | 25.1 µM (active) | 15.8 µM (active) | inactive | inactive | inactive | 5.01 µM (active) | 7.94 µM (active) | – | -2.94% | 7.94 µM (active) | -7.71% |
| CN(C)c1ccc(-c2ccc3ncnc(N(C)Cc4ccco4)c3c2)cc1 | > 11.4 µM | – | – | -0.793% | > 46 µM | > 46 µM | inactive | – | – | 8.91 µM (active) | 7.08 µM (active) | inactive | inactive | inactive | – | – | – | -28.7% | – | -3.37% |
